Pf Dd2 growth: Plasmodium falciparum Dd2 growth inhibition; Potency, µM (titrated, usually from 28.9 µM), for inactives: at the top dose activity, negative = inhibition, most hits filed as inhibitors; P. falciparum Dd2 growth, SYBR Green, 72 h; actives 4.3% (n = 120,000); active = well fitted inhibition curve with a large enough effect;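 note: plate controls were DMSO vehicle for no effect and reference drug for full effect; nearly all actives have a fitted effect of over 65% in size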
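Infected erythrocytes (Dd2, 0.3% parasitemia, 2.5% hematocrit final) are added to compound in RPMI-1640/Albumax II medium, grown 72 h at 37C in low oxygen, then lysed with saponin/Triton-X containing SYBR Green and read by fluorescence.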
Numbers without * were called inactive; i = inactive; [ ] = another dose, or the depositor's remark. This excerpt belongs to a sample that is enriched for hits. Potency is the fitted concentration of half-maximal effect.

SMILES	Pf Dd2 growth
COc1ccccc1C(=O)N1CCC(n2cc(-c3nc(-c4ccccc4)no3)nn2)CC1	i
Cc1ccc(S(=O)(=O)c2nnn3c2nc(NCc2ccccc2)c2sccc23)cc1	i
O=C(NCC1COc2ccccc2C1)c1nccnc1C(=O)N1CCCCC1 (configuration not stated)	-1.7%
O=C1CC(c2ccccc2)Cc2[nH]c(=O)c(-c3nc(-c4cccc(Cl)c4)cs3)cc21 (configuration not stated)	-0.1%
C[C@]1(CO)[C@H]2Cc3sc(NC(=O)c4ccc(F)cc4)nc3[C@@H](CC(=O)NC3CCCCC3)[C@]2(C)CC[C@H]1O	-10.0%
COCC(=O)N1CC(C(=O)O)C2(CCOCC2)C1 (configuration not stated)	2.3%
CCOc1ccc(-n2c(C)nc3cc(C(=O)NCc4ccc(C)cc4)ccc32)cc1	48.6%
Cc1nn(-c2cccc(Br)c2)c(C)c1[C@@H]1C=C[C@@H](NS(C)(=O)=O)C1	-3.0%[44.1 µM]
O=C(c1ccsc1)N1CCCC(c2noc(COc3ccccc3)n2)C1 (configuration not stated)	-22.5%
COc1cc(NC(=O)N(Cc2ccco2)C2CCN(C(C)=O)CC2)cc(OC)c1OC	-1.0%
Cc1ccc(NC(=O)N2CCCC2c2nncn2-c2ccccc2)cc1C (configuration not stated)	-12.6%
COCCO[C@H]1C(=O)N(C2CCN(C(=O)c3cccn3C)CC2)[C@H]1c1ccncc1	-8.7%
CCOc1ccc(NC(=O)CSc2nc3ccsc3c(=O)n2CCC(C)C)cc1	-2.2%
O=C(c1ccccn1)N1CCC2(CC1)CC(N1CCN(c3ccccc3)CC1)CCO2 (configuration not stated)	-10.6%
O=C(O)c1ccccc1C(=O)N[C@H]1CO[C@H]2[C@@H]1OC[C@@H]2n1nnnc1Oc1ccc2c(c1)OCO2	i
CC(=O)N1CCC(N[C@H]2C[C@@H](Cc3cc(CCO)on3)C2(C)C)CC1	0.7%[44.1 µM]
COc1ccc(C)cc1S(=O)(=O)N1CCN(c2cccc(Cl)c2)CC1	0.3%
CN1C(=O)C2(CCN(C(=O)CCC3CCCCC3)CC2)c2ccccc21	5.01µM*
COc1ccc(-n2nc(C3CCN(C(=O)Cc4ccc(F)cc4)CC3)[nH]c2=O)cc1	-2.1%
O=C(O)c1ccc2nc(-c3cc4cc(F)ccc4oc3=O)[nH]c2c1	-1.3%
CN1CC(=O)N(c2ccc(Cl)cc2)Cc2c1ncnc2N1CCC(Cc2ccccc2)CC1	12.6µM*
Cc1nnc(-c2cc(-c3cccnc3)ccn2)n1-c1ccccc1	-3.1%[44.1 µM]
CCc1noc(-c2cn(C3CCN(C(=O)Cc4cccc(Cl)c4)CC3)nn2)n1	i
CCc1ccc(NC(=O)c2ccc(F)c(S(=O)(=O)N3CCc4ccccc4C3)c2)cc1	15.8%
O=C(CCCCCn1c(=O)[nH]c2ccccc2c1=O)NCCc1ccccc1	-5.3%
SMILES	Pf Dd2 growth
CCOC(=O)c1ccc(N2C(=O)c3[nH]nc(-c4ccccc4)c3C2c2cccs2)cc1 (configuration not stated)	7.08µM*
CCCC1=Nc2cc(C(=O)NCc3ccc(OC)cc3)ccc2Sc2ccc(C)cc21	-1.6%
Cc1cccn2c(=O)cc(COc3cccc(NC(=O)c4ccccc4F)c3)nc12	13.4%
COc1cccc(CCN2CC[C@H]3CN(C(=O)COc4ccccc4)CC[C@H]3CC2=O)c1OC	i
CC(=O)N1CCC(N2CC3(C2)C(=O)N(Cc2ccccc2F)C(=O)[C@@H]2C[C@@H](O)CN23)CC1	18.1%
CCCn1c(C)cnc1CCNC(=O)CCC1CCCC1	2.51µM*
CCCn1nc(C)c2c1NC(=O)CC2c1ccc(OCC(N)=O)c(OC)c1 (configuration not stated)	-21.1%
CCc1ccccc1NC(=O)Cn1nnc(C(=O)NCc2ccccc2Cl)c1N	-5.7%
COc1ccc(NC2=C(c3ccc(C(F)(F)F)cc3)C(=O)c3ccccc32)cc1	0.447µM*
COc1ccc2c(c1)OCC(CNC(=O)CN1CCOCC1)C2 (configuration not stated)	-6.0%
COc1ccc(CC(=O)N2CNC(=O)C23CCN(C(=O)CCN)CC3)cc1	3.0%
CN(C)CCNC(=O)c1ccc2c(c1)C1(CCCN(CC3CC3)C1)CN2C (configuration not stated)	-26.6%[44.1 µM]
CN1C[C@H](N(C)C)CCC[C@@H](C(=O)N(C)Cc2cccnc2)CC1=O	-1.6%[44.1 µM]
COc1ccc(-c2nc3cc(C)ccn3c2NC(=O)c2ccc(C)c(C)c2)cc1	-7.0%
CCOc1ccccc1CNC(=O)c1nnn2cc(C)[nH]c(=O)c12	8.91µM*
Cc1ccc(-n2nc(C)c([C@@H]3C=C[C@@H](NCc4ccc(N(C)C)cc4)C3)c2C)cc1Cl	-42.3%[44.1 µM]
CCOC(=O)c1ccc(NC(=O)CC2Nc3cc(C)c(C)cc3NC2=O)cc1 (configuration not stated)	3.98µM*
COC(=O)c1ccc2nc(C[C@@H]3C[C@@H](C(C)C)[C@H](CNC4CCN(C)CC4)C=C3C)[nH]c2c1	3.16µM*
Cc1cn2nnc(C(=O)NC3CCCCCC3)c2c(=O)[nH]1	-13.6%
CN(C)c1ccc(CN2CC[C@H](c3nc4ccc(C(F)(F)F)cc4[nH]3)C2)cc1	5.62µM*
COCCOCC(=O)NCCc1noc(-c2cccnc2)n1	22.5%
COc1ccc(-c2cc(C(=O)N3CCCC3)ccn2)cc1F	1.6%
O=C(CCNc1c(-c2cccc(F)c2)nc2cnccn12)NCc1ccccc1F	-7.5%
